{
  "source": "PubChem BioAssay AID686977",
  "about": "(Southern Research Specialized Biocontainment Screening …, 2013)",
  "note": "Among all 9,400 compounds or so, fewer than 10 were called active. About 5% were inconclusive and are not listed. No rule for the calls is given here. A selection follows. Results with a measured potency or affinity are listed apart.",
  "data": [
    {"assay": "Vibrio cholerae quorum sensing activators, luminescence (AID 686977)", "details": "V. cholerae quorum sensing reporter, 6 h, active compounds read high; dose 50, dose unit µM unless noted", "values": [
      {"smiles": "O=C(c1ccccc1)n1ccc(-c2cnc(-c3ccccc3)s2)n1", "luminescence": "0 (inactive)"},
      {"smiles": "CC1CCc2nn(CC(=O)NCCC3=CCCCC3)cc2C1", "note": "(centres undefined)", "luminescence": "0 (inactive)"},
      {"smiles": "C=CCn1c(SCc2cccc(C#N)c2)nnc1-c1ccccc1O", "luminescence": "360 (inactive)"},
      {"smiles": "CCCC(c1nnnn1Cc1ccco1)N1CCN(c2cc(Cl)ccc2C)CC1", "note": "(centres undefined)", "luminescence": "0 (inactive)"},
      {"smiles": "CCCCCn1c(SCc2ccncc2)nc2cc(C(=O)NCc3ccco3)ccc2c1=O", "luminescence": "40 (inactive)"},
      {"smiles": "Cc1ccc(-c2nnc3n2N=C(c2ccccc2)CS3)cc1", "luminescence": "0 (inactive)"},
      {"smiles": "Cc1c(NC(=O)c2cc(CC(C)C)on2)c(=O)n(-c2ccccc2)n1C", "luminescence": "0 (inactive)"},
      {"smiles": "CCOC(=O)CC1C(=O)NCCN1C(=O)NC1CCCCC1", "note": "(centres undefined)", "luminescence": "0 (inactive)"},
      {"smiles": "CCn1c(SCC(=O)NCc2ccco2)nc2c(c1=O)SC(C)C2", "note": "(centres undefined)", "luminescence": "0 (inactive)"},
      {"smiles": "CCCc1[nH]nc2c1C(C1CCCCC1)C(C#N)=C(N)O2", "note": "(centres undefined)", "luminescence": "0 (inactive)"},
      {"smiles": "CC(C)Cn1c(SC(C)C(=O)Nc2ccc3c(c2)OCCO3)nc2ccccc2c1=O", "note": "(centres undefined)", "luminescence": "40 (inactive)"},
      {"smiles": "Cc1cccc(NC(=O)C2CC(=O)n3cnnc3S2)c1", "note": "(centres undefined)", "luminescence": "40 (inactive)"},
      {"smiles": "COCCn1c(SCc2nc3ccccc3c(=O)[nH]2)nnc1-c1ccncc1", "luminescence": "40 (inactive)"},
      {"smiles": "COc1ccc2ccc(Oc3ncccn3)cc2c1", "luminescence": "200 (inactive)"},
      {"smiles": "CCOC(=O)N1CCC(Nc2c(N3CCN(c4cc(Cl)ccc4C)CC3)c(=O)c2=O)CC1", "luminescence": "0 (inactive)"},
      {"smiles": "Cc1nc(-c2cccc(NS(=O)(=O)c3ccccc3)c2)cs1", "luminescence": "160 (inactive)"},
      {"smiles": "CC1(C)N=C(N)N=C(N)N1c1cccc(C(=O)O)c1", "luminescence": "0 (inactive)"},
      {"smiles": "CCOC(=O)c1sc(NCc2ccco2)c(-c2nc3ccccc3s2)c1N", "luminescence": "0 (inactive)"},
      {"smiles": "N#CC1(c2ccccc2)CCCN1C(=O)c1ccccc1Cl", "note": "(centres undefined)", "luminescence": "0 (inactive)"},
      {"smiles": "Cn1c(=O)oc2cc(S(=O)(=O)N3CCCc4ccccc43)ccc21", "luminescence": "40 (inactive)"},
      {"smiles": "CC1CCc2cc(F)ccc2N1C(=O)c1cnc2sccn2c1=O", "note": "(centres undefined)", "luminescence": "0 (inactive)"},
      {"smiles": "COc1ccc(-c2nc(CS(=O)CC(=O)N3CCCC3)c(C)o2)cc1", "note": "(centres undefined)", "luminescence": "0 (inactive)"},
      {"smiles": "CC(C)(C)c1nc2ccccc2c2nnc(SCC(=O)Nc3nccs3)n12", "luminescence": "80 (inactive)"},
      {"smiles": "COc1ccc(NC(=O)CSc2nccn2-c2cccc(OC)c2)cc1", "luminescence": "0 (inactive)"},
      {"smiles": "Nc1nnnn1/N=C/c1ccccc1C(F)(F)F", "luminescence": "40 (inactive)"},
      {"smiles": "Cc1c(Cl)cccc1NC(=O)c1cc(-c2ccccc2O)n[nH]1", "luminescence": "0 (inactive)"},
      {"smiles": "COc1ccc(N/N=C(\\C=N\\O)C(=O)c2ccc(OC)cc2)cc1", "luminescence": "0 (inactive)"},
      {"smiles": "CCOC(=O)CSc1ccc(-c2nc3ccccc3[nH]2)cn1", "luminescence": "0 (inactive)"},
      {"smiles": "Cc1nc(C)c(C(=O)C2=C(O)C(=O)N(CCN3CCOCC3)C2c2ccco2)s1", "note": "(centres undefined)", "luminescence": "0 (inactive)"}
    ]}
  ]
}
